# IL-1B inflam inh – blocks inflammasome-driven IL-1 beta release; THP-1 LPS/ATP IL-1B secretion, AlphaLISA, 16 h; hits give low values; activity change, % at 57.5 µM; hit rate 4.7% among 360,000; in the data active = activity change below about -50%; inconclusive = mostly about -30% to -49%; also: % is scaled to controls: 0 for no effect and ±100 for the full control effect
#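 Secreted IL-1B measured by AlphaLISA bead assay after 16 h compound exposure of THP-1 cells; compounds (final up to 57.5 uM) added 1 h before LPS (250 ng/mL) and ATP (1.25 mM) stimulation; lower signal means less secretion.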
# D3 ag – agonists of human D3 dopamine receptor; P35462; D3R DiscoveRx beta-arrestin cells, luminescence, 90 min; max activation, %; hit rate 0.58% among 410,000; in the data active = max activation above about 30%; also: 0% is about no effect
# Target sequence (P35462 whole entry, looked up): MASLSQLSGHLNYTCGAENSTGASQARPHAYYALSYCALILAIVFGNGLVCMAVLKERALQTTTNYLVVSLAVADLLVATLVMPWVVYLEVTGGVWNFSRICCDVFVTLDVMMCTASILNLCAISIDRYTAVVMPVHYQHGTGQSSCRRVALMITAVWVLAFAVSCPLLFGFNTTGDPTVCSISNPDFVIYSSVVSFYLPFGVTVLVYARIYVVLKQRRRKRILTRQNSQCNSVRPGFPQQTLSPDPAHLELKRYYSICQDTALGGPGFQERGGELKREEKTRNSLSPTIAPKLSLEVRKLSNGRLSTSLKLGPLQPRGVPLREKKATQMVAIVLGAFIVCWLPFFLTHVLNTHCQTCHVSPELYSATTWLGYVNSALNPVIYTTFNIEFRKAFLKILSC
#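 Agonist-mode cell screen: cells plated at 1500/well and incubated overnight at 37 °C, then exposed to library compounds for 90 min at 37 °C. Detection reagent was added for 30–60 min at room temperature, and luminescence was read.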
# ATXN2 expr inh – ATXN2 expression inhibition; HEK-293 ATXN2-luciferase reporter, luminescence, 24 h; Potency, µM (doses to about 57 µM), without a hit: at the top dose activity change, negative = inhibition, hits mostly inhibitors; hit rate 0.72% among 360,000; AID 1745845; also: potency is read from the fitted curve at half-maximal effect; % is scaled to controls: 0 for no effect and ±100 for the full control effect; nearly all actives have a fitted effect of over 55% in size
#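 qHTS (up to 57 uM final) was run with 24 h compound exposure of reporter cells at 37 °C. Each well was multiplexed: SteadyGlo luminescence measured ATXN2-luciferase expression after a fluorogenic Gly-Phe-AFC viability readout (25 uM final).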
# S2 tox – viability counter-screen for ATXN expression inhibitors; S2 cells (HEK-293 line with an ATXN2-luciferase reporter) viability, CellTiter-Fluor protease fluorescence, 24 h; Potency, µM (series often up to 56.7 µM), actives largely listed as cytotoxic; hit rate 0.49% among 400,000; also: potency is read from the fitted curve at half-maximal effect; nearly all actives have a fitted effect of over 40% in size
# Integrin act MD – integrin-mediated muscular dystrophy alleviation activation; alpha7betagal myoblasts, beta-gal FDG fluorescence, 48 h; Potency, µM (titrated, usually from 38.3 µM), without a hit: at the highest dose activation, actives largely listed as activators; hit rate 0.064% among 350,000; AID 624291;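 also: potency is read from the fitted curve at half-maximal effect; 100% = response of the positive control SU9516; nearly all actives have a fitted effect of over 60% in size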
#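 alpha7betagal+/- myoblasts (passage 13, 250/well) treated 48 h at 37C with compounds at 1:260 dilution of DMSO stock. Lysed, then beta-galactosidase activity read as FDG fluorescence (ex 480/em 540) after 30 min, with pre-read for autofluorescence.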
# D3 antag – D3 dopamine receptor (human) antagonism; hit rate 2.5% among 360,000; P35462; D3R cells, DiscoveRx beta-arrestin luminescence, antagonist mode; hits give low values; max response, negative = inhibition, %; in the data active = max response below about -50%; inconclusive = no clear call, values can overlap the other calls; also: % is scaled to controls: 0 for no effect and ±100 for the full control effect
#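 Cells expressing the human receptor were seeded at 1500 cells/well, incubated overnight at 37 degrees C in 5% CO2, then exposed to library compounds with dopamine controls for 90 minutes at 37 degrees C before luminescent detection.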
# * hit, by the source's call; i = inactive; ? = inconclusive; / = no result shown. Rows were chosen to be rich in hits. Some 7% of all compounds tested hit in one or more screens of this group. Unless noted, calls follow the shape of the dose curve; as a rule, active = well fitted curve in the direction sought with a large enough effect; inconclusive = small, poorly fitted or top-dose-only effect, or another doubt; inactive = no such curve, though single readings can be large; an effect the other way counts as inactive or inconclusive.
SMILES,IL-1B inflam inh,D3 ag,ATXN2 expr inh,S2 tox,Integrin act MD,D3 antag
O=C(c1ccc2c(c1)OCO2)C1CCCN(Cc2cn[nH]c2-c2cccc(F)c2)C1 (centres undefined),-92*,-19,-33%,i,15%,-18
Cc1onc(-c2ccccc2Cl)c1C(N)=O,0,-10,-8%,i,24%,0
CCOC(=O)c1cncc(O)c1,0,4,-12%,i,20%,6
COC(=O)c1cc(=O)n(-c2ccccc2)c(=Nc2ccccc2)s1,-58*,-7,?,?,-42%,-61*
CCC(C)NC(=O)COC(=O)c1ccccc1OCC(=O)Nc1ccc(Br)cc1 (centres undefined),1,-4,-17%,i,26%,-8
COc1ccc(CCNc2c(N)n(Cc3ccccc3)c(=O)[nH]c2=O)cc1OC,-55*,-1,-1%,i,-22%,-4
O=C(CN1CCCCC1)Nc1nc(-c2ccc(Cl)cc2)cs1,-82*,-6,3%,i,20%,-9
CN(C)CCNC(=O)C12CC3(C)CC(C)(CC(C)(C3)C1)C2,-16,7,-15%,i,-5%,-52*
CCOC(=O)c1c(N)n[nH]c1-c1ccc(OC)cc1,0,3,1%,i,-8%,3
O=C(CCN1C(=O)C2CC=CCC2C1=O)Nc1nc(-c2ccc(F)c(F)c2)cs1 (centres undefined),-1,10,?,?,2%,57
CC(C)(C)c1nc(SCC(=O)Nc2nc3c(s2)CCCC3)c2ccccc2n1,-4,6,-33%,i,5%,-13
COc1cc(C(=O)Nc2ccc3c(c2)ncn3C)cc(OC)c1OC,82,-16,15%,i,-28%,-27
CC1=C(C(=O)N2CCCCCC2)CC(CC(=O)NC2CCCCC2)C(=O)N1Cc1ccc(C(C)(C)C)cc1 (centres undefined),-73*,-14,?,?,/,?
COC(=O)Cn1nc(-c2ccccc2)c2ccccc2c1=O,0,-8,-1%,i,-9%,-14
O=C(NNC(=O)c1cc(-c2ccc(Cl)cc2Cl)nc2ccccc12)Nc1ccccc1,-64*,-10,-12%,?,1%,-28
Clc1cccc(NCc2ccccc2)n1,-20,9,-11%,i,18%,-3
Cc1ccc(-c2nn(-c3ccccc3)c3[nH]c(=O)c(CNCc4ccccc4)cc23)cc1,-58*,-8,?,/,-28%,-65*
C=CCn1c(CSCc2ccccc2)nnc1SCC(=O)NCc1ccccc1,-5,-9,-4%,i,-4%,-20
CC[C@@H]1O[C@]2(C=C[C@@H]1C)C[C@H]1C[C@H](CC=C(C)[C@@H](O[C@@H]3C[C@H](OC)[C@H](O[C@@H]4C[C@H](OC)[C@H](O)[C@H](C)O4)[C@H](C)O3)[C@@H](C)C=CC=C3CO[C@@H]4[C@@H](O)C(C)=C[C@@H](C(=O)O1)[C@]34O)O2,/,/,/,16µM*,/,/
Cc1nn(-c2ccccc2)c2[nH]c(=O)c(CNCc3ccc4c(c3)OCO4)cc12,-15,3,-1%,i,7%,-65*
CCOC(=O)NCc1ccccc1,9,-13,1%,i,16%,-6
CCCCCCCc1c(O)nc(SCCN(C)C)[nH]c1=O,-51*,13,5%,?,7%,9
Cc1ccc(C(=O)NCC(=O)N2CCC3(CC2)NCCc2[nH]cnc23)cc1C,-9,6,3%,i,1%,26
Cc1ccc2c(CNCc3cccs3)c(C(=O)O)n(Cc3ccc(F)cc3)c2c1,/,-5,-20%,?,/,/
O=C(NC(c1ccc(Cl)cc1)c1cnccn1)C1CCN(CCCOc2ccccc2)CC1 (centres undefined),-58*,-13,-9%,i,/,-84*
COc1cc(C(=O)NCC(c2cccs2)N(C)C)cc(Cl)c1OC(C)C (centres undefined),-6,-10,3%,i,-18%,-76*
CN1C(=O)C(C)(C)c2cc(S(=O)(=O)N3CCCC(C(=O)NCc4ccc(F)cc4)C3)ccc21 (centres undefined),11,5,-5%,i,0%,-3

# Screening data deposited in PubChem by National Center for Advancing Translational Sciences (NCATS).
